# PrP UTR inh: inhibition of PrP 5' UTR reporter expression. cell-based PrP 5' UTR mRNA reporter, plate reader. inhibition, % (test concentration not listed). 340,000 compounds, 0.35% hits. AID 488862, 2010; in the data active = inhibition above about 52%; also: 0 = median of the neutral control wells
# GDH-TPI counter-1: GDH-TPI coupling enzyme inhibitors, primary screen, artefact control for M. tuberculosis FBA inhibitor project, biochemical, absorbance, full deck | 360,000 compounds, 1.2% hits | inhibition, % at 4.8 µM | GDH-TPI coupled enzyme counterscreen, NADH absorbance; in the data active = inhibition above about 30%;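 also: 0% = DMSO wells and 100% = wells lacking the enzyme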
# PfHsp40 yeast: rescue of yeast from PfHsp40 toxicity, primary screen, S. cerevisiae, ATP luminescence | S. cerevisiae expressing PfHsp40, growth rescue | AID 504582, 2011 | growth rescue, % at 12.5 µM | 340,000 compounds, 0.68% hits; in the data active = growth rescue above about 28%, passing the limit was not always enough; inconclusive = no clear call, values can overlap the other calls;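 also: yeast W303a lacking pdr1 and pdr3 grown in galactose medium; growth measured after three days at 30 °C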
# Mtb FBA inh: Mtb FBA enzyme inhibitors, primary screen, biochemical, fluorescence, strain H37Rv; 360,000 compounds, 2.3% hits; purified M. tuberculosis FBA, fluorescence read-out; AID 588726, 2011; Fructose-bisphosphate aldolase (Mycobacterium tuberculosis (strain ATCC 25618 / H37Rv)), …; inhibition, % at 1 µM;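 also: 0% = vehicle and 100% = reference inhibitor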
# Target sequence (P9WQA3 whole entry, looked up): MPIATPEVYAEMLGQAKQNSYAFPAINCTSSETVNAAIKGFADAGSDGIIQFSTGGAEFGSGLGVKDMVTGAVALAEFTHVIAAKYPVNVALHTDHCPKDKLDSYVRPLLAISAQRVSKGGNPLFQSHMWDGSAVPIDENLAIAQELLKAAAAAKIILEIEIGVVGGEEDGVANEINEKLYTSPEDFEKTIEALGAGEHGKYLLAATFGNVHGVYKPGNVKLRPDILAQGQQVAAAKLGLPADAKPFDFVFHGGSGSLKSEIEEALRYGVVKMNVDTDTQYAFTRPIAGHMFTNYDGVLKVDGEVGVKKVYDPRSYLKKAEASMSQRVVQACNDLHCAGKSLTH
# BJeLR lethal: MLPCN primary cell-based screen for lethality selective to Ras in HRASV12 cells; BJeLR (HRASV12) viability, CellTiter-Glo ATP luminescence, 48 h; inhibition, % (concentration not given with the values); 300,000 compounds, 0.17% hits; in the data active = inhibition above about 50%; inconclusive = no clear call, values can overlap the other calls
# PrPC surface inh: inhibitors of human cell surface prion protein PrPC, primary screen, cell-based, TR-FRET; Major prion protein (Homo sapiens), P04156; TR-FRET read-out; inhibition, % at 13.8 µM; 370,000 compounds, 0.43% hits; in the data active = inhibition above about 24%; also: 0% = median of the test wells and 100% = reference compound wells
# Mtb FBA confirm: M. tuberculosis aldolase blockers, biochemical, fluorescence, strain H37Rv, confirmation | shares compounds with Mtb FBA inh | purified M. tuberculosis FBA, fluorescence read-out | inhibition, % at 1 µM | 5,600 compounds, 78% hits | AID 651616, 2012;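 also: 0% = vehicle wells and 100% = reference inhibitor wells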
# GDH-TPI counter-2: GDH-TPI coupling enzyme inhibitors, artefact control for M. tuberculosis FBA inhibitor project, biochemical, fluorescence, high throughput; shares compounds with Mtb FBA inh; 5,600 compounds, 81% hits; inhibition, % at 1 µM; GDH-TPI coupled enzyme counterscreen; in the data active = inhibition above about 10%
# GDH-TPI DR: GDH-TPI coupling enzyme inhibitors, dose response, artefact control for M. tuberculosis FBA inhibitor project, biochemical, fluorescence, IC50; shares compounds with Mtb FBA inh; GDH-TPI coupled enzyme assay, artifact counterscreen; IC50, µM; 170 compounds, 79% hits; call rule not given here
# An asterisk follows results filed as active; ? = inconclusive; . = not tested or not shown; + = active, no number. Hits are enriched below; roughly 4.5% of the tested compounds scored in any of these assays. Rule as the data show it, unless noted: active = inhibition above about 27%; inactive = the rest.
SMILES,PrP UTR inh,GDH-TPI counter-1,PfHsp40 yeast,Mtb FBA inh,BJeLR lethal,PrPC surface inh,Mtb FBA confirm,GDH-TPI counter-2,others
O=C1c2ccccc2NC(c2ccccc2Cl)N1N=C1CCCCCC1 (stereo not given),-57,1,-1,1,4,-2,.,.,
O=C(N[C@H]1CC[C@@H]2SC[C@@H](C(=O)O)N2C1=O)OCC1c2ccccc2-c2ccccc21,.,.,.,.,.,8,.,.,
Cc1cccc(-c2cccc3c4c([nH]c23)[C@@H]2C[C@H](N(C)C(=O)NC3CCCCC3)[C@H]([C@H](C)O)C(=O)N2CC4)c1,.,.,.,.,.,-2,.,.,
O=C(C(=O)N1CCC(CNS(=O)(=O)c2cc(C(F)(F)F)cc(C(F)(F)F)c2)CC1)c1cc2ccccc2o1,.,.,.,.,.,-6,.,.,
Cc1cccc(-n2c(=O)[nH]c3c(C(N)=O)nc(CC(C)C)nc32)c1,-12,9,1,46*,0,3,94*,76*,
Cn1cc(CCC(=O)N2CCCC(C(=O)c3cccc4ccccc34)C2)cn1 (stereo not given),-13,-4,0,8,.,0,.,.,
COc1cccc(CN2CCN(Cc3cccc(Oc4ccccc4)c3)CC2)c1OC,3,6,1,37*,5,-6,3,-5,
COc1ccc(CSc2ccc(-c3nc4ccccn4c3NCc3ccccc3)cc2OC)cc1,-22,11,4,34*,5,11,31*,28*,
CCCc1nc2oc3c(NCC(C)O)ncnc3c2c2c1CCCC2 (stereo not given),.,1,.,36*,-2,-4,68*,45*,
N#Cc1c(N(CCO)CCO)nc(N)c2c(N)nc3c(c12)CC(=O)N3CC1CCCO1 (stereo not given),-22,20,1,37*,7,-7,171*,152*,
O=C(C1CCCN(S(=O)(=O)c2ccc([N+](=O)[O-])cc2)C1)N1CCN(Cc2ccccc2)CC1 (stereo not given),.,.,.,.,.,-8,.,.,
N#C/C(=C\c1c(Oc2ccc(Cl)cc2)nc2ccccn2c1=O)C(=O)NC1CCS(=O)(=O)C1 (stereo not given),-21,8,0,86*,9,-10,+,182*,
CCOC(=O)N1CCN(C(=O)c2ccc3nc4ccsc4c(=O)n3c2)CC1,-19,25,1,29*,-4,-17,4,7,
COCCN(CCOC)c1cc(C)c(C#N)c2nc3ccccc3n12,-8,7,0,39*,-3,-6,43*,41*,
CCCN1CCN(CCCNC(=O)c2cc3c(=O)[nH]c4ccc(C)cc4c3s2)CC1,-21,6,0,53*,5,-5,91*,93*,
COc1ccc(-c2c(NC(=O)c3ccco3)oc3c(C)cccc3c2=O)cc1,-18,18,1,53*,-3,6,2,-2,
Cc1ccc2cc3cc(C(=O)NC4CCCCC4)oc3nc2c1,-37,14,2,39*,-5,3,+,+,
Cc1cccc(Cn2cc(COC(=O)NCC(C)C)nn2)c1,.,.,.,.,.,6,.,.,
CCc1nccc2c1[nH]c1ccccc12,-19,8,0,81*,5,-2,+,161*,
C=CCNC(=S)N/N=C/c1ccc(-c2ccc(OC)cc2)o1,-25,14,-1,29*,9,10,-6,-6,
Cc1ccc2nc(-c3ccc(NC(=O)CN(c4ccccc4C)S(C)(=O)=O)cc3)sc2c1,-45,12,1,90*,-4,1,+,+,
NS(=O)(=O)c1ccc(NC(=S)NC(=O)/C=C/c2cccs2)cc1,-1,13,1,-2,5,-5,.,.,

# Screens as filed in PubChem.
